Laboratory results from PubChem BioAssay AID1029 (Sanford-Burnham Center for Chemical Genomics, 2008).
Screen size: about 110,000 compounds; about 80 (0.07%) were called active. The sample holds actives, similar compounds and a random draw of the others, so the mix is not that of the screen.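 How the source made its calls: active means inhibition above the mean of the plate negative controls plus 5 SD (cut at about 13% in these data); inactive means the rest.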

experiment: blockers of IgG-bead uptake by macrophages – imaging, J774A.1 cells, IgG beads, primary screen (AID 1029); settings: J774A.1 macrophage IgG-bead phagocytosis, at 5 µM, stronger effect = higher value;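 further: phagocytic index as fraction of beads internalized from green versus red external bead signal; plate controls were DMSO negative control for no effect and cytochalasin-D positive control for full effect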

inhibition, inactive:
Cc1ccc(Sc2ccncc2S(N)(=O)=O)cc1 -3.16%
CC(=O)c1c(N2CCN(c3ccc(F)cc3)CC2)nc(=S)n(-c2ccccc2)c1C -2.05%
C/C(=N\NC(=O)Cc1ccc(F)cc1)c1ccc(F)cc1 -0.05%
Cc1ccccc1C1=NC(C(F)(F)F)(C(F)(F)F)c2c(n(-c3ccc(F)cc3)c(=O)[nH]c2=O)N1 -2.94%
O=C(/C=C/c1cnc2ccccc2n1)NC1CCCCCC1 -9.71%
Cc1cc(Cl)ccc1OCCCC(=O)NCc1ccncc1 1.98%
CCOC(=O)CNC(=O)/C=C/c1c(Cl)cccc1Cl -2.32%
O=C(CN1C(=O)/C(=C\c2ccccc2F)SC1=S)Nc1nc2ccccc2s1 -11.3%
CCNc1ccc(C(=O)OCC(=O)N2c3ccccc3NC(=O)C2(C)C)cc1[N+](=O)[O-] -2.95%
COC(=O)c1sc(N)c(C(=O)OC)c1COC(=O)CNS(=O)(=O)c1ccc(C)cc1 -11.5%
COc1ccc(C(=O)COC(=O)c2ccc3ccccc3n2)cc1 -5.54%
Cc1ccc(N(Cc2cc3ccccc3[nH]c2=O)C(=O)c2cccs2)cc1 0.22%
COc1ccc(C/C(C)=N/NC(=O)c2cc(C)oc2C)cc1 -3.05%
O=C(N/N=C/c1coc2ccccc2c1=O)c1cc2ccccc2o1 -4.52%
CN(C)C(CNC(=O)c1ccc(S(=O)(=O)NCc2ccco2)cc1)c1ccccc1 (centres undefined) -2.95%
CCCCCC(=O)Nc1ccc(S(=O)(=O)Nc2ccc(Cl)nn2)cc1 -11.6%
O=[N+]([O-])c1ccc(NCCCO)c(C(F)(F)F)c1 -3.18%
CC1CCCCN1S(=O)(=O)c1ccc(S(=O)(=O)N(CC(=O)Nc2ccccc2)Cc2cccs2)cc1 (centres undefined) -1.49%
COC(C(=O)Nc1ccc(C(C)=O)cc1)c1ccccc1 (centres undefined) -7.11%
O=C(/C=C/NCc1ccc(F)cc1)c1ccccc1 -1.23%
NS(=O)(=O)c1ccc(N=Cc2ccc(Br)s2)cc1 -3.71%
CC1CN(S(=O)(=O)c2ccc(C(=O)Nc3sccc3C(N)=O)cc2)CC(C)O1 (centres undefined) -5.22%
COc1ccc(/C=C/C(=O)OCC(=O)NCc2cccs2)cc1OC -8.33%
CCOc1ccccc1N1CCN(C(=S)Nc2ccc(S(N)(=O)=O)cc2)CC1 -1.85%
CCc1c(C)nc(N2CCN(Cc3ccccc3)CC2)[nH]c1=O -1.2%
COc1cc(/C=C/C(=O)O)cc(S(=O)(=O)Nc2ccccc2SC)c1OC -5.74%
CCCCN(CC)C(=S)Nc1ccc2nc3n(c(=O)c2c1)CCCCC3 -7.14%
O=C(NC(=S)Nc1cc(C(F)(F)F)ccc1N1CCOCC1)c1ccc(-c2cccc(Cl)c2)o1 -11.9%
COc1ccc(/C=N/NC(=O)c2ccc(Cl)cc2)cc1COC(C)=O -2.06%
